# Compound activity as filed in PubChem.
# Sampled rows, rich in hits. Any-hit rate of the full collection: about 2.3%.
# GLD-1 TGE inh: GLD-1/TGE RNA complex disruptors, primary screen, biochemical, fluorescence polarization; Female germline-specific tumor suppressor gld-1 (Caenorhabditis elegans), Q17339; purified GLD-1 + fluorescein TGE RNA; inhibition, % at 5.96 µM; 320,000 tested, 0.44% active;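 active = percent inhibition above a per-plate cutoff, the plate mean of test compounds plus 3 SD, cut at about 30% in these data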;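 note: 0% = DMSO wells with GLD-1 and probe and 100% = wells lacking GLD-1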
# Target sequence (Q17339 whole entry, looked up): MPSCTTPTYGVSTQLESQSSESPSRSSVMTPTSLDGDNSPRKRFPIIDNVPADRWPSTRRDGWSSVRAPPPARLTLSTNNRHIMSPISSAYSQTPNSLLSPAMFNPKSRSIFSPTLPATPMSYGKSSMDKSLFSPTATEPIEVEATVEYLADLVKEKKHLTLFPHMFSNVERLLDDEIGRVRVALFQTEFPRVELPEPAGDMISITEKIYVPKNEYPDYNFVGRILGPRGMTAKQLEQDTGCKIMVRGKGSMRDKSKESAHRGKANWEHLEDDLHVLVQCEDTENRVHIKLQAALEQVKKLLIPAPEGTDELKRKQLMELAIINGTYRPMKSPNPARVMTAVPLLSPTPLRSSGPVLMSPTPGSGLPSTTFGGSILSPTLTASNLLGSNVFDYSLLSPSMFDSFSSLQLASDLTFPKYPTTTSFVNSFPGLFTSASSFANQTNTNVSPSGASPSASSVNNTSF
# MCL1 BIM primary: inhibitors of MCL1 binding to BIM-BH3, primary screen, biochemical, fluorescence polarization; inhibition, % at 10.9 µM; 320,000 tested, 0.68% active; GST-MCL1 / FITC-Bim-BH3 fluorescence polarization;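 active = inhibition above the mean inhibition of all tested compounds plus 3 SD, set per campaign, cut at about 40% in these data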;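 note: 0% = DMSO wells and 100% = unlabeled Bim-BH3 peptide control; higher means more loss of mP so more displacement of Bim peptide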
# Bim-Mcl-1: inhibitors of Bim peptide binding to Mcl-1, primary screen, biochemical, bead-based flow cytometry, multiplex; Induced myeloid leukemia cell differentiation protein Mcl-1 (Homo sapiens), Q07820; Bim peptide-Mcl-1 binding; inhibition, % at 10 µM; 190,000 tested, 0.1% active; AID 1009, 2008; in the data active = inhibition above about 40%;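 note: 0% = no compound tracer wells and 100% = peptide blocker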
# Mcl1-Bid inh: Mcl-1/Bid binding inhibitors, primary screen, biochemical, TR-FRET, 1536-well. TR-FRET Mcl-1/Bid-Dy647 peptide binding. inhibition, % at 21.7 µM. 220,000 tested, 0.97% active;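 active = compounds that cut the binding signal by more than half at the single screening dose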;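 note: His-tagged Mcl-1 with europium anti-His antibody binding Bid BH3 peptide; 0% = Mcl-1 plus peptide wells and 100% = peptide-only wells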
# BCLXL inh: inhibitors of human Bcl-xL, primary screen, biochemical, fluorescence polarization, HTS; Bcl-2-like protein 1 (Homo sapiens), Q07817; GST-Bcl-xL / FITC-Bim BH3 peptide fluorescence polarization; inhibition, % at 10.9 µM; 320,000 tested, 0.7% active;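 active = inhibition above the mean of all tested compounds plus 3 SD, cutoff set per campaign, cut at about 30% in these data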;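 note: 0% = DMSO wells and 100% = unlabeled Bim-BH3 peptide competitor; inhibitors lower millipolarization by displacing the labeled peptide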
# Mcl1-Noxa inh: Mcl-1/Noxa binding inhibitors, primary screen, biochemical, TR-FRET, 1536-well. TR-FRET Mcl-1/Noxa peptide binding, 2 h. inhibition, % at 21.7 µM. 220,000 tested, 1.5% active;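 active = compounds that cut the protein-peptide binding signal by more than 50% relative to plate controls in a single-dose test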;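 note: His-tagged Mcl-1 with rhodamine Noxa BH3 peptide and terbium anti-His antibody; 0% = Mcl-1 plus Noxa peptide wells and 100% = peptide-only wells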
# Bcl-xL conf: Bcl-xL inhibitors blocking Bim BH3 binding, confirmation, counter-screen for MCL1 inhibitor project, biochemical, fluorescence polarization | shares compounds with MCL1 BIM primary | GST-Bcl-xL / FITC-Bim BH3 peptide FP binding | inhibition, % at 10.9 µM | 1,700 tested, 54% active | AID 2166, 2009;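 active = inhibition above a cutoff equal to the mean inhibition of all tested compounds plus 3 SD, cut at about 30% in these data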;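 note: 0% = DMSO wells and 100% = unlabeled Bim BH3 control peptide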
# MCL1 inh confirm: inhibitors of MCL1 binding to BIM-BH3, confirmation, biochemical, fluorescence polarization, triplicate; shares compounds with MCL1 BIM primary; GST-MCL1 / FITC-Bim-BH3 fluorescence polarization; inhibition, % at 10.9 µM; 1,700 tested, 61% active;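 active = inhibition above the average of all tested compounds plus 3 SD, cut at about 40% in these data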;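 note: 0% = DMSO wells and 100% = unlabeled Bim-BH3 control peptide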
# GLD1 RNA confirm: GLD-1/TGE RNA binding inhibitors, retest, confirmation, biochemical, fluorescence polarization, triplicate. shares compounds with GLD-1 TGE inh. GLD-1/FL-TGE RNA fluorescence polarization. inhibition, % at 5.96 µM. 550 tested, 10% active;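 active = average inhibition across triplicates above the hit cutoff set in the primary screen, cut at about 32% in these data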;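 note: 0% = GLD-1 with RNA probe and DMSO and 100% = wells lacking GLD-1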
# Numbers without * were called inactive; · = not tested or not shown.
SMILES,GLD-1 TGE inh,MCL1 BIM primary,Bim-Mcl-1,Mcl1-Bid inh,BCLXL inh,Mcl1-Noxa inh,Bcl-xL conf,MCL1 inh confirm,GLD1 RNA confirm
O=C(O)c1ccc2nc(-c3ccccc3)sc2c1,2,7,-4,3,7,15,·,·,·
Cc1ccc(C(=O)N/N=C/c2ccc(-c3ccc(Br)cc3[N+](=O)[O-])o2)o1,36*,62*,·,·,51*,·,12,-11,35*
CC(C)Cn1c(N)c(C(=O)CSc2n[nH]c(N)n2)c(=O)n(C)c1=O,6,7,·,·,5,·,·,·,·
COc1ccc(-c2nn3c(-c4ccco4)nnc3s2)cc1OC,5,-1,20,-30,10,35,·,·,·
CCOC(=O)C1C(c2ccc3c(c2)OCO3)NC(=O)NC1(O)C(F)(F)F (stereo not given),33*,55*,-1,-6,60*,-2,1,-3,-10
C=CCNC(=O)/C(C#N)=C/c1ccccc1[N+](=O)[O-],31*,51*,-8,-3,45*,18,26,22,45*
c1ccc(CSc2nnc(-c3ccco3)n2Cc2ccco2)cc1,-4,3,0,-4,2,5,·,·,·
O=C(CSCc1ccc([N+](=O)[O-])cc1)Nc1ccccc1C(=O)O,4,3,2,-11,4,3,·,·,·
CCCn1c(/N=C/c2c[nH]c3ccccc23)nc2ccccc21,40*,83*,0,18,80*,17,10,4,1
CN1C(=O)N(C)c2ccc(C=O)c3cccc1c23,40*,73*,2,16,72*,22,65*,94*,23
CC(C(=O)Nc1ccc(C(=O)O)c(O)c1)N1C(=O)/C(=C\c2ccco2)SC1=S (stereo not given),32*,91*,·,·,47*,·,46*,80*,5
S=C(Nc1ccc2nc(-c3ccccn3)c(-c3ccccn3)nc2c1)N1CCOCC1,40*,87*,2,-53,60*,14,31*,37,6
Cc1cccn2c(=O)c3cc(C#N)c(=NC(=O)c4cccs4)n(CCCOC(C)C)c3nc12,57*,74*,·,3,71*,19,21,28,28
CC1=CC(=O)c2c(O)ccc(O)c2C1=O,75*,138*,23,99*,88*,96*,102*,142*,33*
CN(C(=O)CN1C(=O)c2cccc(N)c2C1=O)C1CCCCC1,45*,73*,·,·,61*,·,56*,77*,49*
CCOC(=O)C1=C(COC(=O)c2ccc3ccccc3c2O)NC(=O)NC1C (stereo not given),46*,88*,·,·,61*,·,25,24,1
COc1ccc(C(=O)N(C)C2CCN(C)CC2)cc1S(=O)(=O)Nc1cc(Cl)ccc1Cl,0,-3,·,-12,2,25,·,·,·
CC1=C(C)C(C)=C(C#N)C(=C(C#N)C#N)N1,-2,0,·,-10,7,37,·,·,·
C(=Nc1cccc2c(N=Cc3ccco3)cccc12)c1ccco1,43*,76*,4,-15,82*,58*,25,22,3
O=C(c1ccccc1)[C@@H]1[C@@H]2C(=O)N(c3ccc(F)cc3)C(=O)[C@@H]2C2CCCN21 (stereo not given in full),37*,62*,·,-7,64*,-8,58*,62*,0
NS(=O)(=O)c1cccc(NC(=O)CN2CCc3ccccc32)c1,47*,77*,2,-33,63*,21,6,0,-4
O=C(O)c1ccc2c(c1)[C@@H]1C=CC[C@@H]1[C@H](c1ccccn1)N2,34*,86*,·,·,56*,·,50*,85*,10
Clc1cccc(C2Nc3cccc4cccc(c34)N2)c1,32*,46*,·,·,27,·,25,41*,1
Cc1c(NC(=O)C(C)OC(=O)c2cc(-c3cccc4ccccc34)nc3ccccc23)c(=O)n(-c2ccccc2)n1C (stereo not given),38*,86*,-3,1,75*,13,26,30,3
CCOc1ccccc1/C=N/NC(=O)CNC(=O)c1cccs1,-8,6,-1,0,10,3,·,·,·
SMILES,GLD-1 TGE inh,MCL1 BIM primary,Bim-Mcl-1,Mcl1-Bid inh,BCLXL inh,Mcl1-Noxa inh,Bcl-xL conf,MCL1 inh confirm,GLD1 RNA confirm
Cc1cc(C)n(CC(=O)NCc2cc(-c3nn(C)c(=O)c4ccccc34)ccc2C)n1,2,-2,-3,14,4,-9,·,·,·
Nc1ccccc1-c1nc2ccccc2s1,3,8,0,-13,7,10,·,·,·
O=C(c1ccc(NS(=O)(=O)/C=C/c2ccccc2)cc1)N1CCCCC1,0,-2,·,·,-2,·,·,·,·
CC(=O)N1CC(C)Sc2ccc(S(=O)(=O)NCCc3cccc(C)c3)cc21 (stereo not given),11,-1,·,·,1,·,·,·,·
Nc1cccc(C(=O)OCC(=O)Nc2cccc3c2C(=O)c2ccccc2C3=O)c1,47*,118*,-2,77*,98*,64*,107*,146*,67*
O=C(Nc1ccc(Nc2ccncc2)cc1)c1ccc([N+](=O)[O-])cc1,-5,6,·,-6,4,7,·,·,·
COc1ccc(S(=O)(=O)NCC(=O)N(CC(=O)NCc2ccco2)C2CCCC2)cc1,6,6,·,·,9,·,·,·,·
CCN(CC)C(=O)C1=C(C)NC(=O)NC1c1ccccc1F (stereo not given),40*,66*,0,-18,51*,8,23,27,6
